Screening results (PubChem BioAssay)
Many of the other results were omitted from the sample, so hits are more common in it than they were.
TDP1 cell noCPT = qHTS for Inhibitors of human tyrosyl-DNA phosphodiesterase 1 (TDP1): qHTS in cells in absence of CPT | DT40 Tdp1-/- hTDP1 cells, no CPT, ATP luminescence, 48 h | Potency, µM (doses to about 46.2 µM), most hits filed as inhibitors | hit rate 15% among 420,000 | AID 686978, 2013; further: nearly all actives have a fitted effect of over 55% in size
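Compound effects on proliferation are scored in DT40 Tdp1-/-;hTDP1 cells in the absence of CPT. ATP levels (CellTiter-Glo luminescence) are recorded after a ≥48 hr, 37 °C incubation.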
TDP1 cell CPT = DT40-hTDP1 cell growth loss with CPT; chicken DT40 Tdp1-/-;hTDP1 cells + 20 nM CPT, ATP luminescence, 48 h; Potency, µM (series often up to 46.2 µM), actives largely listed as inhibitors; hit rate 12% among 420,000; AID 686979; further: nearly all actives have a fitted effect of over 55% in size
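Chicken DT40 Tdp1-/- cells complemented with human TDP1, 400 cells/well, exposed to compounds plus 20 nM camptothecin for at least 48 h at 37 C; viability read as ATP content by CellTiter-Glo luminescence.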
HT1080 IDH1KD tx = toxicity to HT-1080 IDH1 knockdown cells (counter line); HT-1080 IDH1 knockdown viability, ATP luminescence, 48 h; hit rate 2% among 360,000; Potency, µM (top dose mostly 46.1 µM), usual class: cytotoxic
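Assay cells: HT-1080 with IDH1 knockdown, 750 per well, RPMI/5% FBS. Exposure: 48 h at 37 °C following 2 h pre-incubation. Read: CellTiter-Glo luminescence; fitted concentration-response, curve class assigned.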
ALOX12 inh = inhibitors of human 12S-lipoxygenase ALOX12. P18054. purified 12hLO, xylenol orange hydroperoxide absorbance. Potency, µM (highest dose often 108 µM), most hits filed as inhibitors. hit rate 1.1% among 580,000
Target sequence (P18054 whole entry, looked up): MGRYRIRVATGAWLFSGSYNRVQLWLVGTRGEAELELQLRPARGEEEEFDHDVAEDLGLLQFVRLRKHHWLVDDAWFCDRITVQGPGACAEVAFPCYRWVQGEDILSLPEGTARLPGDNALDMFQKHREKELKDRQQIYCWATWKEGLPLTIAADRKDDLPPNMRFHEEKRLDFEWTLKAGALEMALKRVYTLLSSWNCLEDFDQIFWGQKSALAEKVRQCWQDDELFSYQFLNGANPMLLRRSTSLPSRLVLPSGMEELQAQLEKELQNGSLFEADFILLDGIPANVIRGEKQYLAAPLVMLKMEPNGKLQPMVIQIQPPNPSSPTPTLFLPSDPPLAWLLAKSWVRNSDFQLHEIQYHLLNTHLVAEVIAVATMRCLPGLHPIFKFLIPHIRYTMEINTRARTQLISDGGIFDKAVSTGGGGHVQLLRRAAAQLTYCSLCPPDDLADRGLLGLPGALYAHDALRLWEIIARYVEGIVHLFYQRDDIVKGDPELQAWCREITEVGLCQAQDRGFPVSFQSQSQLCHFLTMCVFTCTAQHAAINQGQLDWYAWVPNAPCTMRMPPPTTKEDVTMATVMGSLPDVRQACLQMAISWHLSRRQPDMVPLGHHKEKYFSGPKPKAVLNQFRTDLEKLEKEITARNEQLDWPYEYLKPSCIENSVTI
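Purified human 12hLO (150 nM final) in 25 mM Hepes, 0.01% Triton X-100, pH 7.0 was preincubated 15 min at room temperature with compound. Then 40 uM arachidonic acid was added, 30 min. Hydroperoxide was read by Fe-XO absorbance ratio 573/405 nm.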
IL1B secr inh = inflammasome signaling inhibition, IL-1 beta readout | THP-1 LPS/ATP IL-1B secretion, AlphaLISA, 16 h; active compounds read low | hit rate 4.7% among 360,000 | activity change, % at 57.5 µM | AID 743279; in the data active means activity change below about -50%; inconclusive means mostly about -30% to -49%
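Secreted IL-1B measured by AlphaLISA bead assay after 16 h compound exposure of THP-1 cells; compounds (final up to 57.5 uM) added 1 h before LPS (250 ng/mL) and ATP (1.25 mM) stimulation; lower signal means less secretion.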
HT1080-NT tox = kills 2HG-producing HT-1080-NT fibrosarcoma cells; HT-1080-NT fibrosarcoma viability, CellTiter-Glo ATP luminescence, 48 h; Potency, µM (top dose mostly 46.1 µM), actives largely listed as cytotoxic; hit rate 1.6% among 360,000; AID 686970;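 further: NT is the 2HG producing partner of a matched IDH1 knockdown line; nearly all actives have a fitted effect of over 55% in size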
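A 48-hour cytotoxicity screen used HT-1080-NT cells plated 2 hours before compound delivery. ATP-based CellTiter-Glo luminescence measured viability, normalized to DMSO and no-cell controls.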
A number is an active result. Unless noted, the call rests on the fitted dose curve; in most records, active means well fitted curve in the direction sought with a large enough effect; inconclusive means small, poorly fitted or top-dose-only effect, or another doubt; inactive means no such curve, though single readings can be large; an effect the other way counts as inactive or inconclusive.

Screening O=C(Nc1ccc2c(c1)OCCO2)NC1CCN(C(=O)N2CC3CC(C2)[C@H]2CCCC(=O)N2C3)CC1 (stereo partly specified) returned ALOX12 inh inactive.
O=S(=O)(c1ccccc1)c1nc(-c2ccccc2Cl)oc1N1CCCCCC1 was read as TDP1 cell noCPT 21µM, TDP1 cell CPT inconclusive and ALOX12 inh inactive.
Cc1ccc2c(c1)c(N=Nc1cccc(C(=O)O)c1)c(O)n2C was read as TDP1 cell noCPT inactive, TDP1 cell CPT inconclusive, HT1080 IDH1KD tx inactive, ALOX12 inh inactive, IL1B secr inh inactive and HT1080-NT tox inactive.
Screening CCN(CC)C(=O)c1nn(-c2ccccc2)c2c1C1CCC2(C)C1(C)C (stereo unspecified) returned TDP1 cell noCPT 16.4µM, TDP1 cell CPT 23.1µM, HT1080 IDH1KD tx inactive, ALOX12 inh inactive, IL1B secr inh inconclusive and HT1080-NT tox inactive.
`CCCc1cc(=O)n2c(C(=O)Nc3ccccc3)c(C(=O)Nc3cccc(C)c3C)sc2n1` gave ALOX12 inh inactive.
COc1cccc(C2Cn3nnc(-c4nc(-c5ccc(C)c(C)c5)no4)c3CO2)c1 (stereo unspecified) was read as ALOX12 inh inactive.
`Cc1ccc(S(=O)(=O)Nc2cc(C)cn(Cc3ccccc3)c2=O)cc1` gave TDP1 cell noCPT 16µM, TDP1 cell CPT 21µM, HT1080 IDH1KD tx inactive, ALOX12 inh inactive, IL1B secr inh inactive and HT1080-NT tox inactive.
Screening Cc1nc2ccc(C(=O)N3CCOC(C)C3)cc2nc1C (stereo unspecified) returned ALOX12 inh inactive.
Screening COc1ccc(-c2ccccc2[C@H]2[C@@H]3C=CC[C@@H](C)[C@@H]3C(=O)N2Cc2ccccc2)cc1 returned TDP1 cell noCPT 10µM, TDP1 cell CPT 13µM, HT1080 IDH1KD tx inconclusive, ALOX12 inh inactive, IL1B secr inh inactive and HT1080-NT tox inconclusive.
Screening Brc1ccc(CSc2nnc(-c3ccco3)o2)cc1 returned TDP1 cell noCPT inconclusive, TDP1 cell CPT inactive, HT1080 IDH1KD tx inactive, ALOX12 inh inactive, IL1B secr inh inactive and HT1080-NT tox inactive.
For O=C(Nc1nnc(-c2ccc(F)cc2)o1)c1cccc([N+](=O)[O-])c1 the results were TDP1 cell noCPT 3.3µM, TDP1 cell CPT 3.7µM, HT1080 IDH1KD tx inconclusive, ALOX12 inh inactive, IL1B secr inh inactive and HT1080-NT tox inactive.
Cc1ccc2nc(NC(=O)c3cccc(-c4cc5ccccc5oc4=O)c3)sc2c1 was read as TDP1 cell noCPT 23µM, TDP1 cell CPT 15µM, HT1080 IDH1KD tx inconclusive, ALOX12 inh inconclusive, IL1B secr inh inactive and HT1080-NT tox inconclusive.
OCC[C@H]1NCc2cc(CO)cc(-c3ccccc3)c21 was read as TDP1 cell noCPT inconclusive, TDP1 cell CPT inconclusive, HT1080 IDH1KD tx inactive, ALOX12 inh inactive, IL1B secr inh inconclusive and HT1080-NT tox inactive.
O=C(N/N=C/c1c(O)ccc2ccccc12)c1[nH]ncc1Br was read as TDP1 cell noCPT 4.6µM, TDP1 cell CPT 2.6µM, HT1080 IDH1KD tx inconclusive, ALOX12 inh inconclusive, IL1B secr inh inactive and HT1080-NT tox inconclusive.
`NS(=O)(=O)c1ccc(NC(=O)c2cc(-c3cccc4ccccc34)n[nH]2)cc1` gave ALOX12 inh inactive.
CCN1CC(CNCc2cn(-c3ccc(OC)cc3)nc2-c2ccccc2Cl)CC1=O (stereo unspecified) was read as TDP1 cell noCPT inconclusive, TDP1 cell CPT inconclusive, HT1080 IDH1KD tx inactive, ALOX12 inh inactive, IL1B secr inh -51 and HT1080-NT tox inactive.
`O=C(NCc1ccc(Cl)cc1Cl)C1CCN(S(=O)(=O)c2ccc3c(c2)OCCCO3)CC1` gave TDP1 cell noCPT inconclusive, TDP1 cell CPT 21µM, HT1080 IDH1KD tx inactive, ALOX12 inh inactive, IL1B secr inh inactive and HT1080-NT tox inactive.
Screening c1ccc(COc2ncnc3c2ncn3CCCNCCN2CCOCC2)cc1 returned TDP1 cell noCPT inactive, TDP1 cell CPT inactive, HT1080 IDH1KD tx inactive, ALOX12 inh inactive, IL1B secr inh inactive and HT1080-NT tox inactive.
Screening COc1ccc(NC(=O)CN(C)CC(=O)Nc2sc3c(c2C(N)=O)CCC3)cc1 returned TDP1 cell noCPT inconclusive, TDP1 cell CPT 20.6µM, HT1080 IDH1KD tx inactive, ALOX12 inh inactive, IL1B secr inh inactive and HT1080-NT tox inactive.
Screening CC1CCc2cc(F)ccc2N1C(=O)CCC(=O)O (stereo unspecified) returned TDP1 cell noCPT inactive, TDP1 cell CPT inactive, HT1080 IDH1KD tx inactive, ALOX12 inh inactive, IL1B secr inh inactive and HT1080-NT tox inactive.
COc1ccc(S(=O)(=O)NCc2ccc(C(=O)NCCCN3CCCC(C)C3)cc2)cc1 (stereo unspecified) was read as TDP1 cell noCPT inactive, TDP1 cell CPT inconclusive, HT1080 IDH1KD tx inactive, ALOX12 inh inactive, IL1B secr inh -52 and HT1080-NT tox inactive.
COC(=O)[C@]1(Cc2ccccc2)N[C@H](CN(C)C(=O)C2CCCCC2)[C@@H]2C(=O)N(Cc3ccccc3)C(=O)[C@@H]21 was read as TDP1 cell noCPT 16µM, TDP1 cell CPT 21µM, HT1080 IDH1KD tx inactive, ALOX12 inh inactive, IL1B secr inh inactive and HT1080-NT tox inactive.
For COc1ccc(NC(=O)CCNS(=O)(=O)c2cccc3nonc23)cc1 the results were TDP1 cell noCPT inactive, TDP1 cell CPT inactive, HT1080 IDH1KD tx inactive, ALOX12 inh inactive, IL1B secr inh inactive and HT1080-NT tox inactive.
Cc1ccc(CC(=O)C(C#N)C(=O)Nc2c(C)cccc2C)cc1 (stereo unspecified) was read as ALOX12 inh inactive.
Cc1ccccc1OCC(=O)NCC(C)(C)N1CCOCC1 was read as TDP1 cell noCPT inactive, TDP1 cell CPT inactive, HT1080 IDH1KD tx inactive, ALOX12 inh inactive, IL1B secr inh inactive and HT1080-NT tox inactive.
For COc1ccc(CNC(=O)N2CCc3nc(Nc4cc(OC)c(OC)c(OC)c4)ncc3C2)cc1 the results were TDP1 cell noCPT inconclusive, TDP1 cell CPT inconclusive, HT1080 IDH1KD tx inactive, ALOX12 inh inconclusive, IL1B secr inh inactive and HT1080-NT tox inactive.
CS/C(N)=N/N=C/c1cc(C)ccc1O was read as TDP1 cell noCPT inconclusive, TDP1 cell CPT inactive, HT1080 IDH1KD tx inactive, ALOX12 inh inactive, IL1B secr inh inactive and HT1080-NT tox inactive.
CCOC(=O)N1CCN(C(=S)Nc2cc(S(=O)(=O)N3CCOCC3)ccc2Cl)CC1 was read as TDP1 cell noCPT 18µM, TDP1 cell CPT inconclusive, HT1080 IDH1KD tx inactive, ALOX12 inh inactive, IL1B secr inh inactive and HT1080-NT tox inactive.
For Cc1ccc(C(=O)N2CCC([C@@H]3CNC[C@H]3CO)CC2)cc1C the results were ALOX12 inh inactive.
Screening Cc1oncc1C(=O)Nc1ccc(C(F)(F)F)cc1 returned TDP1 cell noCPT 9.2µM, TDP1 cell CPT 7.3µM, HT1080 IDH1KD tx inconclusive, ALOX12 inh inactive, IL1B secr inh inactive and HT1080-NT tox inconclusive.
`Cc1ccsc1CN(C)C(=O)Cc1c[nH]c2ccccc12` gave ALOX12 inh inactive.
